Rows were chosen to be rich in hits. Some 11% of all compounds tested hit in one or more screens of this group.
AMA1-RON2 inh – disrupts binding of P. falciparum AMA1 to RON2; Potency, µM (doses to about 58.2 µM), for the others: at the top dose activity change, negative = inhibition, hits mostly inhibitors; 360,000 compounds, 0.2% hits; AlphaScreen AMA1-biotinylated RON2 peptide binding;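 also: potency is read from the fitted curve at half-maximal effect; 0% = vehicle wells and -100% = peptide control; nearly all actives have a fitted effect of over 45% in size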
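AMA1 (3D7) with his tag at 25 nM final met compounds first, then biotinylated RON2 peptide at 25 nM; detection used donor plus acceptor beads, 10 µg/mL apiece, read by AlphaScreen after 30 min at room temperature.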
Pf growth 96h – P. falciparum growth inhibition at 96 hour, primary screen for plastid delayed-death inhibitors | P. falciparum luciferase reporter growth, 96 h | Potency, µM (series often up to 28.7 µM), without a hit: at the top dose activity change, negative = inhibition, actives largely listed as inhibitors | 320,000 compounds, 6.9% hits; also: potency is read from the fitted curve at half-maximal effect; % is scaled to controls: 0 for no effect and ±100 for the full control effect
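96 h incubation, 37 C, 5% CO2, of luciferase-reporter P. falciparum-infected RBCs (2% hematocrit, 0.05% parasitemia final) with test compounds; endpoint luminescence.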
Pf growth 48h – P. falciparum growth inhibition at 48 hours (one generation); P. falciparum luciferase growth in erythrocytes, 48 h; Potency, µM (series often up to 28.7 µM), for the others: top-dose activity change, negative = inhibition, hits mostly inhibitors; 310,000 compounds, 5.9% hits; AID 504832; also: potency is read from the fitted curve at half-maximal effect; % is scaled to controls: 0 for no effect and ±100 for the full control effect
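In quantitative HTS format, infected erythrocytes bearing luciferase-reporter parasites were treated for a single generation at 37 C. Luminescence after adding detection reagent served as the growth measure.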
Sm TGR inh – blocks Schistosoma mansoni thioredoxin glutathione reductase; purified TGR, DTNB reduction, TNB absorbance 405 nm; Potency, µM (top dose mostly 114 µM), for the others: at the highest dose activity change, negative = inhibition, most hits filed as inhibitors; 360,000 compounds, 3% hits; also: potency is read from the fitted curve at half-maximal effect; % is scaled to controls: 0 for no effect and ±100 for the full control effect; nearly all actives have a fitted effect of over 60% in size
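Kinetic colorimetric format: TGR-catalysed, NADPH-driven DTNB reduction monitored via TNB absorbance. Enzyme dispensed at 20 nM; compound exposure 15 min at room temperature before reaction start.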
NS1 function inh – blocks influenza NS1 protein function; Potency, µM (doses to about 46.1 µM), without a hit: at the highest dose activity, positive = more growth; 270,000 compounds, 0.4% hits; AID 2326; calls by dose curve; also: potency is read from the fitted curve at half-maximal effect; actives are rising curves; nearly all actives have a fitted effect of over 50% in size
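Read-out: OD600 growth recovery of NS1-expressing budding yeast. Cells grown overnight at 30C in -URA glucose medium, washed, resuspended and diluted 1:100 in 2% galactose assay medium, pH 6.0. Same strain lacking NS1 served as positive control.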
NS1 inh valid – validation of influenza NS1 protein function inhibitors. activity change, negative = inhibition, % at 32.9 µM. shares compounds with NS1 function inh. AID 492980. 1,400 tested, under 10 active. influenza NS1 function cell assay, 15-point titration; calls by dose curve; also: 0% is about no effect
An asterisk follows results filed as active; ? = inconclusive; . = no result given; [ ] = dose if it differs, or a comment. Unless noted, calls follow the shape of the dose curve; as a rule, active = well fitted curve in the direction sought with a large enough effect; inconclusive = small, poorly fitted or top-dose-only effect, or another doubt; inactive = no such curve, though single readings can be large; an effect the other way counts as inactive or inconclusive.

SMILES	AMA1-RON2 inh	Pf growth 96h	Pf growth 48h	Sm TGR inh	NS1 function inh	NS1 inh valid
CC(Oc1ccccc1)C(=O)Nc1cccc(-c2cn3cccnc3n2)c1 (stereo not given)	.	.	.	3%	.	.
CCOc1ccc(S(=O)(=O)N2CCC(C(=O)NCC3CCCO3)CC2)cc1 (stereo not given)	0%	-4%	-22%	3%	4%	.
CC1(C)C=Cc2cc(-c3coc4cc(O)cc(O)c4c3=O)cc(O)c2O1	-6%	.	.	.	.	.
CCOC(=O)Cc1cc(=O)n(-c2nc3ccccc3s2)[nH]1	-27%	?	2%	3%	10µM*	0
COc1ccc(C(C)NC(=O)CN(c2cc(OC)ccc2OC)S(=O)(=O)c2ccccc2)cc1 (stereo not given)	.	.	.	3%	.	.
COc1ccc(C(=O)N/C(=C\c2ccccc2)C(=O)Nc2cccc(C(=O)O)c2)cc1	-5%	?	8%	-15%	10µM*	4
CCOc1ccccc1OCCC(=O)OCC(=O)Nc1c(C)cc(C)cc1C	12%	-3%	-3%	0%	.	.
COC(=O)c1ccccc1NC(=O)Cn1c(CCC(=O)O)ccc1-c1ccc(C)cc1	.	.	.	-6%	.	.
O=C1C=CC(=O)N1Cc1ccccn1	7%	.	.	.	.	.
CCn1nnc2cc(C(=O)Nc3cccc(C)c3C)ccc21	.	.	.	-3%	.	.
COc1ccccc1C/C(N)=N/OC(=O)COc1ccc(C)cc1	34%	2.1µM*	1%	-13%	?	?
COc1ccc(-c2cc(C(F)(F)F)nc(SCCC(=O)Nc3ccc(O)cc3)n2)cc1	.	.	.	-2%	.	.
Cc1cc(C)cc(N2C(=O)NC(=O)/C(=C\c3cccn3-c3ccc(Cl)cc3)C2=O)c1	-15%	?	?	?	1µM*	0
Cc1cccc(C)c1NC(=O)CNC(=O)CCC(=O)N1CCOCC1	6%	2%	-5%	-9%	.	.
COc1cc(NC(=O)c2nn(C)c3c2CS(=O)(=O)c2ccccc2-3)cc(OC)c1	-2%	?	4%	13%	-7%	.
CCCCNC(=O)CS(=O)Cc1nc(-c2cccs2)oc1C (stereo not given)	24%	8.3µM*	.	6.3µM*	11µM*	5
O=C(COC(=O)CN1C(=O)NC2(CCCCC2)C1=O)Nc1cc(F)ccc1F	0%	.	.	.	.	.
c1ccc(Nc2cc(Nc3ccccc3)[nH]n2)cc1	-13%	104%	-16%	-4%	4.5µM*	-5
CC(C)Nc1nc(NC(C)C)nc(N(C#N)CCOc2ccc(Cl)cc2Cl)n1	-9%	?	10µM*	-23%	-3%	.
O=C(CN1C(=O)/C(=C\C=C\c2ccccc2)SC1=S)Nc1ccc(F)cc1	2%	-9%	-5%	-8%	18µM*	-5
CCOc1ccc2nc(Cl)c(C3CC(c4ccco4)=NN3S(=O)(=O)c3ccccc3)cc2c1 (stereo not given)	-22%	7.4µM*	?	-11%	10µM*	-19
O=c1[nH]c(C2CCCN(S(=O)(=O)c3ccc(F)cc3)C2)nc2c1nnn2Cc1ccc(F)cc1 (stereo not given)	-1%	14%	?	-12%	?	-5
COc1ccc(C2/C=C\CN(Cc3ccncc3)CC(=O)N2Cc2ccc(F)cc2)cc1 (stereo not given)	11%	?	-5%	?	-5%	.
Cc1nn(-c2ccccc2)c(C)c1/C=N/NC(=O)c1cc(-c2ccc(Br)s2)[nH]n1	53%	-9%	-8%	2%	11%	.
Cc1ccc(C)c(NC(=O)CCn2nc(C)c3c(C)n(-c4ccccc4)nc3c2=O)c1	.	.	.	-11%	.	.
SMILES	AMA1-RON2 inh	Pf growth 96h	Pf growth 48h	Sm TGR inh	NS1 function inh	NS1 inh valid
O=C1CSC(=S)N1/N=C/c1cccnc1	53%	20%	-1%	6.3µM*	1.1µM*	27
COc1ccc(C(c2c(NC(=O)c3ccccc3)sc(C)c2C)N2CCN(CCO)CC2)cc1 (stereo not given)	-1%	?	?	-3%	?	-18
CCOC(=O)C(C#N)C(=N)C1C(=O)OC2CCCCC21 (stereo not given)	-7%	.	.	.	.	.
CC(NC(=O)c1ccc(Cl)c(Cl)c1)c1ccc(-c2ccccc2)cc1 (stereo not given)	-6%	12%	8%	5%	-5%	.
Cc1ccc(S(=O)(=O)C/N=C(/NC(=S)N(c2ccccc2)c2ccccc2)c2ccccc2)cc1	11%	?	.	?	10µM*	?
CCOC(=O)N1CCN(c2c(NCCCN(CC)Cc3ccccc3)c(=O)c2=O)CC1	3%	?	?	0%	1µM*	-12
NC(=O)c1cc(S(=O)(=O)NCC2CCC(C(=O)Nc3ccc(Cl)cc3)CC2)cs1 (stereo not given)	.	.	.	4%	.	.
CN1CC[C@@]2(C)c3cc(O)ccc3N(C)C12 (stereo not given in full)	.	.	.	.	13µM*	1
CC1=C(C(=O)Nc2ccc(Cl)cc2)C(C(C)C)n2nc(SCc3cccc(C)c3)nc2N1 (stereo not given)	.	.	.	0%	.	.
Cc1cccc(CC(=O)Nc2sc(C(C)C)cc2C(=O)N2CCOCC2)c1	-7%	5%	-24%	?	-3%	.
Cc1nnsc1C(=O)Nc1ccc(S(=O)(=O)N2CCCCC2C)cc1 (stereo not given)	-4%	43%	-6%	-8%	-11%	.
CCOc1ccc(NC(=O)c2ccc(CC)s2)c([N+](=O)[O-])c1	-13%	?	42%	3%	-4%	.
CC1CCC(NC(=O)c2ccc(CS(=O)(=O)c3c(Cl)cccc3Cl)o2)CC1 (stereo not given)	.	.	.	0%	.	.
CCCN(CC(=O)Nc1ccccc1OC)C(=O)c1ccncc1	7%	20%	40%	-1%	-6%	.
COc1ccc(Cc2nnc(NC(=O)c3ccc(OC)c(OC)c3)s2)cc1OC	3%	21%	-10%	0%	.	.
COC(=O)c1cccc(C23CC4(C2)[C@H](CN(Cc2cccnc2)[C@@H]4c2ccccc2)C3c2ccc(C(F)(F)F)cc2)c1 (stereo not given in full)	8%	?	2.3µM*	?	8.9µM*	2
CC1(C(=O)Nc2nccs2)CCN1C(=O)CC(c1ccccc1)c1ccccc1 (stereo not given)	-6%	.	.	.	.	.
N#C/C(=C/c1ccc(N2CCCCC2)o1)C(=O)Nc1ccc2ccccc2c1	-6%	?	?	?	11µM*	2
C=CCn1c(SCC(=O)N(CC)CC)nc(O)cc1=O	10%	-20%	10%	9%	2.5µM*	1

High-throughput results (PubChem)
